In PubChem BioAssay:
Active and inactive are the calls of the source.

Assays:
Albumin (Bos taurus) = Albumin (Bos taurus) (UniProt P02769); assay: compounds binding labelled BSA control protein – biochemical, small-molecule microarray, Alexa647 label, 635/667 nm fluorescence, artefact control for SMM control protein annotation, profiling panel (AID 1118); details: BSA-A647 binding, fluorescence 635 nm, higher = more signal;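 further: score merges 667 nm emission intensity and signal-to-noise per printed compound spot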
[1] = probe aXIP binding to arrayed compounds – biochemical, NeuroSMM set, 635/667 nm fluorescence, primary screen (AID 1119); details: small-molecule microarray, higher = more signal, called active from +8 up or from −8 down;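 further: probe is the protein aXip251-270 applied at 1 µg/mL to compound-printed slides; binding of probe to printed compounds measured as 667 nm fluorescence plus signal to noise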
[2] = probe aNOTCH3 binding on compound microarray – biochemical, small-molecule microarray, 635/667 nm fluorescence, primary screen (AID 1120); details: higher = more signal;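 further: probe is a biotin-tagged antibody raised against NOTCH3 rather than NOTCH3 protein; score merges spot fluorescence near 667 nm with spot signal to noise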
[3] = probe aNOTCH2 binding on compound microarray – biochemical, small-molecule microarray, 635/667 nm fluorescence, primary screen (AID 1121); details: higher = more signal;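 further: score merges feature fluorescence read at 667 nm with its signal to noise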
[4] = target: Carbonic anhydrase 2 (Homo sapiens) (UniProt P00918); assay: compounds binding carbonic anhydrase 2 – biochemical, small-molecule microarray, Alexa647-labelled CAII, profiling panel (AID 1122); details: CAII-A647 binding fluorescence, higher = more signal
[5] = COS7 lysate on small-molecule microarray, probe aHis, 635 nm (AID 1123); details: COS7 cell lysate, fluorescence, higher = more signal;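 further: z-score combines 667nm fluorescence intensity with signal-to-noise per printed compound spot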
[6] = probe aLAP1 signal on lysate-treated microarray – cell lysate, small-molecule microarray, COS7 lysate, primary screen (AID 1124); details: probe aLAP1, fluorescence, higher = more signal;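 further: lysate comes from COS7 cells expressing LAP1 and is applied at 0.3 µg/mL; score merges spot fluorescence near 667 nm with signal-to-noise over triplicate slides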
Sam68 (KHDRBS1) = assay: compounds binding KHDRBS1 protein – biochemical, small-molecule microarray, 635 nm fluorescence, primary screen (AID 1125); details: higher = more signal;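 further: score merges 667 nm channel intensity with signal to noise over triplicate slides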
[7] = tested on: Chordin-like protein 2 (CHRDL2); assay: compounds binding chordin-like 2 – biochemical, small-molecule microarray, 635 nm fluorescence, primary screen (AID 1126); details: fluorescence 635 nm, higher = more signal;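 further: printed compound slides probed with Chrdl2 protein at 4 µg/mL for 1 h at 4 C; score merges 667 nm emission intensity with signal to noise over three replicate slides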
[8] = target: Concanavalin-A (Canavalia ensiformis) (UniProt P02866); assay: compounds binding concanavalin A lectin – biochemical, small-molecule microarray, Alexa647 label, 635 nm, artefact control for SMM control protein annotation, primary screen (AID 1127); details: ConA-A647 binding fluorescence, higher = more signal;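 further: z combines 667 nm emission intensity with signal-to-noise across three replicate slides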
[9] = compounds binding Alexa647 anti-His antibody – biochemical, small-molecule microarray, 635 nm fluorescence, artefact control for SMM control protein annotation, primary screen (AID 1128); details: higher = more signal;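 further: score merges feature fluorescence with signal-to-noise for each printed compound spot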
[10] = tested on: Human papillomavirus type 1a E7 protein (residues 1-88); assay: HPV1a E7 small-molecule binders, primary screen, biochemical, small-molecule microarray, residues 1-88, 635 nm (AID 1129); details: small-molecule microarray binding, fluorescence 635 nm; higher = more signal
[11] = target: Focal adhesion kinase 1 (Homo sapiens) (UniProt Q05397); assay: PTK2 protein binding on printed compound slides – biochemical, small-molecule microarray, 635/667 nm fluorescence, BSA, DTT, primary screen (AID 1130); details: 635 nm fluorescence, higher = more signal;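 further: composite of spot emission at 667 nm and signal to noise over triplicate slides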
[12] = tested on: Fibrinogen (Alexa647-labelled); assay: Alexa647-fibrinogen binding to printed small molecules – biochemical, small-molecule microarray, 635/667 nm fluorescence, artefact control for SMM control-protein annotation, profiling panel (AID 1131); details: fibrinogen-A647 binding fluorescence, higher = more signal;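 further: z-score merges 667 nm fluorescence with per-spot signal-to-noise over triplicate slides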
[13] = target: Follistatin (Homo sapiens) (UniProt P19883); assay: FST protein binding to printed compounds – biochemical, small-molecule microarray, 635/667 nm fluorescence, primary screen (AID 1132); details: 635 nm fluorescence, higher = more signal
[14] = target: Fibroblast growth factor 2 (Homo sapiens) (UniProt P09038); assay: basic fibroblast growth factor binding to printed compounds – biochemical, small-molecule microarray, 635/667 nm fluorescence, primary screen (AID 1133); details: FGF2, fluorescence 635/667, higher = more signal
[15] = JC-1 mitochondrial potential readout, lung cancer cells – cell-based, A549, JC-1 fluorescence, basal, 24 h, 100 nL, profiling panel (AID 1138); details: higher = more signal;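 further: A549 lung adenocarcinoma cells under basal conditions with no added stimulus; test concentration not given here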
Lefty1 = Lefty1 protein binding to printed compounds – biochemical, small-molecule microarray, 635/667 nm fluorescence, primary screen (AID 1139); details: fluorescence 635/667, higher = more signal
[16] = tested on: wheat germ agglutinin (Triticum aestivum), Alexa647-labelled; assay: Alexa647-WGA lectin binding to printed small molecules – biochemical, small-molecule microarray, 635/667 nm fluorescence, artefact control for SMM control-protein annotation, profiling panel (AID 1140); details: WGA-A647 binding, 635 nm fluorescence, higher = more signal;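 further: score merges 667 nm feature emission with signal to noise over triplicate slides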
[17] = target: Luciferin 4-monooxygenase (Photinus pyralis) (UniProt P08659); assay: inhibition of purified Photinus pyralis luciferase – biochemical, luminescence, purified enzyme, 2006 set, primary screen (AID 1141); details: purified firefly luciferase, SteadyGlo luminescence, 30 min; higher = more signal, called active from +8 up or from −8 down;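 further: cell-free assay with purified firefly luciferase at 100 ng per well in PBS; test concentration not given here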
Luciferin 4-monooxygenase (Photinus pyralis), sequence (P08659 whole entry, looked up): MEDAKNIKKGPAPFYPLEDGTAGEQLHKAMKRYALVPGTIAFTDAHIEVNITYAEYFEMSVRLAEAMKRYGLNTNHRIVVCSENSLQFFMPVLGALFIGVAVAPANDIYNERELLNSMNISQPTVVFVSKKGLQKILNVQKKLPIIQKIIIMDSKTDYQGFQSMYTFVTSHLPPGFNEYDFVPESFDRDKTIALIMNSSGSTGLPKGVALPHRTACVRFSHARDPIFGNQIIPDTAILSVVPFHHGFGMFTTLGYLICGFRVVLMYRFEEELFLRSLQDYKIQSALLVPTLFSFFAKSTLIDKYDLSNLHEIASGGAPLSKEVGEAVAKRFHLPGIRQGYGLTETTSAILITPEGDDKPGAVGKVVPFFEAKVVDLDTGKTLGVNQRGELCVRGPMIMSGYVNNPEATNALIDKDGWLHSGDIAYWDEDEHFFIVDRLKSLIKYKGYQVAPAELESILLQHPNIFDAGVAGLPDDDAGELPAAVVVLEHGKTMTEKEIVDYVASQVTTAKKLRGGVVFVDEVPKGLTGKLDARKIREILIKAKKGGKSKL

Follistatin (Homo sapiens), sequence (P19883 whole entry, looked up): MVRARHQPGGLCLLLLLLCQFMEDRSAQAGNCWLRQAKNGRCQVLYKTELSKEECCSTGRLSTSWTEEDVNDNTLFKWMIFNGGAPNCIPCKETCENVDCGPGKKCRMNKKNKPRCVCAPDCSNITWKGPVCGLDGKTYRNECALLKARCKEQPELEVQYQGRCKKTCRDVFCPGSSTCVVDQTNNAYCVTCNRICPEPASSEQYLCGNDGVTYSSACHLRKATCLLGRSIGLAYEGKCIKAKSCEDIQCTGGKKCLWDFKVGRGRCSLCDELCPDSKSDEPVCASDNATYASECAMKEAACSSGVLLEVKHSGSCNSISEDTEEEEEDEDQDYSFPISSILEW
Fibroblast growth factor 2 (Homo sapiens), sequence (P09038 whole entry, looked up): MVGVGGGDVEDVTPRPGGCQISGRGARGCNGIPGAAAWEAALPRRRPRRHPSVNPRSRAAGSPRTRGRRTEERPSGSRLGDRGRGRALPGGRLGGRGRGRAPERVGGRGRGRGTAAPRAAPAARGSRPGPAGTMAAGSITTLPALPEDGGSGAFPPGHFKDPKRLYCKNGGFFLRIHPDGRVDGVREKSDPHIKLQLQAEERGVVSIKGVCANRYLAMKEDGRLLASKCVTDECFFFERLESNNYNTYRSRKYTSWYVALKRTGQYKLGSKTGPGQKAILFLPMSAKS
Concanavalin-A (Canavalia ensiformis), sequence (P02866 whole entry, looked up): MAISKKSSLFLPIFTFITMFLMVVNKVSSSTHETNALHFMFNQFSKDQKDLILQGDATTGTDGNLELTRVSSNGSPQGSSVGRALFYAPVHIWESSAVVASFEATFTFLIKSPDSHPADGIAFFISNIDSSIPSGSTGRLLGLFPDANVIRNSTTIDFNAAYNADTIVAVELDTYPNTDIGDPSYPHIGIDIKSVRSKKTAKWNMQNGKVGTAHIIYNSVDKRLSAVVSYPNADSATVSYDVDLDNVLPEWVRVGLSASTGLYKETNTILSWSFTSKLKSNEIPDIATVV
Focal adhesion kinase 1 (Homo sapiens), sequence (Q05397 whole entry, looked up): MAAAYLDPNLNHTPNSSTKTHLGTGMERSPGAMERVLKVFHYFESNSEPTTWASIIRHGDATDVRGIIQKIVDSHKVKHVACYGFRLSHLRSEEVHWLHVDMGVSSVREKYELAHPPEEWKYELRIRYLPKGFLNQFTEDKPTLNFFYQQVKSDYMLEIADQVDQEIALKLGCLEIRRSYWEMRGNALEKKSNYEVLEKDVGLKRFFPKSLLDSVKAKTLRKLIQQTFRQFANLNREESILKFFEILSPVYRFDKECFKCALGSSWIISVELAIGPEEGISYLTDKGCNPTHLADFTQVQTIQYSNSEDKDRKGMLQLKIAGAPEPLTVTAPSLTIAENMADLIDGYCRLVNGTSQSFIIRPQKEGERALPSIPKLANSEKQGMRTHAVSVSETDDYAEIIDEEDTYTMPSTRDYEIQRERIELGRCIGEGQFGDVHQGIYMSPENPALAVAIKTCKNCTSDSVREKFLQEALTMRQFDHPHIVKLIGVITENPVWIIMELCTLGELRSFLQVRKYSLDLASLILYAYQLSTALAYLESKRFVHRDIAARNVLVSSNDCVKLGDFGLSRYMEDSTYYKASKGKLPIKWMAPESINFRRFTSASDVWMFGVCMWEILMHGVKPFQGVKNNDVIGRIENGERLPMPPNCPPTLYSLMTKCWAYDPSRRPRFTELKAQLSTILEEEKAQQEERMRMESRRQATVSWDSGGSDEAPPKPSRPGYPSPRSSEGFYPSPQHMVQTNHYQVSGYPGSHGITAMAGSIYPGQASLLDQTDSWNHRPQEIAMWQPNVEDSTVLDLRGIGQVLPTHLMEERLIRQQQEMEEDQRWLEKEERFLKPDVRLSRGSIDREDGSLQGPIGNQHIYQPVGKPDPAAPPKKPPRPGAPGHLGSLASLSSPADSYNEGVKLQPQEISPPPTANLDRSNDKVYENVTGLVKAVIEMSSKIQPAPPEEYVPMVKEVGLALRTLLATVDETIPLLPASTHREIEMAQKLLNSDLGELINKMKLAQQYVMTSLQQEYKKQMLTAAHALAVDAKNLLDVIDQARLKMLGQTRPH
Albumin (Bos taurus), sequence (P02769 whole entry, looked up): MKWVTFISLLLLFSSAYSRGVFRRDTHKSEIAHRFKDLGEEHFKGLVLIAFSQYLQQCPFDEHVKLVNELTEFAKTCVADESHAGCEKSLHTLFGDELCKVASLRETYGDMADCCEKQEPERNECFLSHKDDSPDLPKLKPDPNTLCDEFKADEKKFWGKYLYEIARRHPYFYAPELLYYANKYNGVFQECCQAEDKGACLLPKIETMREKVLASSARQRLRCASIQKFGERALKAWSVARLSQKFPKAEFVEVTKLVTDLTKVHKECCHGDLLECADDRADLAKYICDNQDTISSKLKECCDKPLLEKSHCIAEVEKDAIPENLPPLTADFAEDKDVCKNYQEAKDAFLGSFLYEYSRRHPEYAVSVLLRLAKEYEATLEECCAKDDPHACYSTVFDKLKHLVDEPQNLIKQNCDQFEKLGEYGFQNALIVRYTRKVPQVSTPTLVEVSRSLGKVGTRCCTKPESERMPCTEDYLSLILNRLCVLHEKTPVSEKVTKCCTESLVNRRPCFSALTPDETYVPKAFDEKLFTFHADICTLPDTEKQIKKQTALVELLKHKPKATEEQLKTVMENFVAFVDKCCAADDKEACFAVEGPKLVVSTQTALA

| Structure (SMILES) | composite z-score (Albumin (Bos taurus)) | composite Z-score [1] | composite z-score [2] | composite z-score [3] | composite z-score [4] | composite z-score [5] | composite z-score [6] | composite z-score (Sam68 (KHDRBS1)) | composite z-score [7] | composite z-score [8] | composite z-score [9] | composite z-score [10] | composite z-score [11] | composite z-score [12] | composite z-score [13] | composite z-score [14] | z-score [15] | composite z-score (Lefty1) | composite z-score [16] | z-score [17] |
| --- | --- | --- | --- | --- | --- | --- | --- | --- | --- | --- | --- | --- | --- | --- | --- | --- | --- | --- | --- | --- |
| CC(C)(C)OC(=O)CC[C@]1(C(=O)NCC(O)CO)N=C(c2ccc(OCCCO)cc2)O[C@H]1c1ccccc1 (stereo not given in full) | 0.902 | 0.561 (inactive) | -0.0678 | -0.0843 | 0.873 | 3.11 | 0.0605 | 0.723 | -0.852 | -0.137 | 0.872 | 0.937 | -0.216 | 0.118 | -0.786 | -0.494 | 0.0908 | -1.71 | 0.94 | -1 (inactive) |
| C=CC[C@]1(C(=O)O)COC(c2ccc(OCCCO)cc2)=N1 | 0.157 | 0.0512 (inactive) | -0.0967 | -0.222 | 0.969 | 1.14 | 0.308 | 0.343 | 0.422 | -0.427 | 1.53 | 0.205 | -0.0931 | 0.219 | 0.372 | -0.105 | 0.0454 | 0.378 | 0.342 | -0.497 (inactive) |
| COc1ccccc1CN1C(=O)c2ccccc2[C@](Cc2ccccc2I)(C(=O)NCC(F)(F)F)[C@@H]1c1ccc(CO)cc1 | 0.832 | -0.46 (inactive) | 0.073 | -0.057 | 0.824 | 1.95 | 0.311 | 1.29 | -1.12 | 1.15 | 2.25 | 1.24 | 0.473 | 0.74 | 1.26 | 0.342 | -0.878 | 0.168 | 0.887 | 0.347 (inactive) |
| COC(=O)c1c(CC[C@@H](CO)NC(=O)N2CCC[C@H]2Cn2cc(Cc3ccccc3)nn2)oc(C(C)=O)c1C(=O)OC | 0.0832 | -0.413 (inactive) | 0.233 | -0.133 | 0.643 | 1.33 | 0.381 | 0.694 | 0.668 | 0.488 | -0.0636 | 0.485 | 0.397 | -0.522 | 0.613 | 0.147 | -0.58 | 0.824 | 0.541 | 1.15 (inactive) |
| C#CCN([C@@H](Cc1ccc(O)cc1)C(=O)OC)[C@@H](/C=C/C1CC1)[C@H](O)Cc1ccccc1 | -0.865 | -0.0582 (inactive) | -0.0567 | -0.172 | -0.303 | 0.071 | 0.0995 | -0.0361 | 0.523 | -0.58 | 0.241 | -0.968 | -0.0524 | -0.519 | 0.814 | -0.0354 | -1.6 | 0.618 | -0.55 | -0.0396 (inactive) |
| C=CC[C@@]1(C(=O)N2CCOCC2)N=C(c2ccc(OCCCO)cc2)O[C@@H]1c1ccccc1CN=[N+]=[N-] | 0.774 | 0.28 (inactive) | 0.405 | 0.083 | 0.527 | 2.89 | 1.41 | 1.33 | -0.186 | 1.16 | 3.06 | 1.23 | 0.201 | 0.905 | 1.35 | 1.45 | 1.97 | 0.349 | 0.786 | 0.0079 (inactive) |
| O=c1n(-c2ccccc2)c(=O)n2n1CC(COc1ccccc1)=C([C@H](O)CCc1ccccc1)[C@@H]2CO | -0.341 | 0.11 (inactive) | -0.187 | -0.0895 | -0.241 | 0.277 | -0.408 | -0.0362 | 0.315 | -0.352 | 0.308 | 0.0864 | -0.18 | 0.783 | 0.415 | 1.14 | 0.77 | 0.635 | 0.576 | -1.35 (inactive) |
| CCOC(=O)C1=CC[C@@H](c2cccc(Cl)c2)N(S(=O)(=O)c2ccc(C)cc2)C1 | 0.839 | -0.659 (inactive) | -0.0661 | -0.0488 | 0.685 | 2.15 | 0.568 | 0.674 | 0.0917 | 0.721 | 1.66 | 1.14 | 0.399 | -0.112 | 0.191 | -0.0072 | 2.48 | -0.345 | 0.844 | -2.75 (inactive) |
| [N-]=[N+]=NCc1ccccc1[C@H]1OC(c2ccc(OCCCO)cc2)=N[C@@]1(CCS(=O)(=O)c1ccccc1)C(=O)N1CCCCC1 | 1.05 | 0.32 (inactive) | 0.268 | 0.0562 | 0.753 | 2.83 | 0.512 | 1.31 | -0.565 | 1.2 | 2.98 | 1.23 | 1.12 | 1.02 | 1.1 | 0.227 | -1.16 | 0.53 | 1.44 | -0.844 (inactive) |
| COc1ccc(CCNC(=O)[C@@]2(Sc3ccc(C)cc3)CC(=O)N(C3Cc4ccccc4C3)[C@@H]2c2ccc(CO)cc2)cc1 | 0.575 | -0.413 (inactive) | 0.0522 | 0.0407 | 0.274 | 1.23 | 0.661 | 1.3 | 1.5 | 1.14 | 1.27 | 1.21 | 1.54 | 0.434 | 1.65 | 2.16 | 0.927 | 1.44 | 0.437 | 0.529 (inactive) |
